The source of these data is the supplement of paper PMC6555819.

Assay in all cases: PBM binding z-score (relative to random genomic background probes); higher = stronger binding; sequences stand for … in GC…GCGATTGACAGCGTAGAATGAAGG
For assay [1], the system named is FXR:RXRa (NR concentration 270 nM, RXRa partner concentration 90 nM). The method, boiled down: (§1)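 For binding z-scores, the reference was random background probes on custom Agilent 4×180K protein-binding microarrays. These arrays were incubated 1 h with ligand-free nuclear receptor dimers in PBS pH 7.4, 2% milk, 0.02% Triton X-100, 1 mM DTT, 0.2 mg/mL BSA and 0.4 mg/ml salmon testes DNA. Fluorescence was scanned after antibody detection of each partner (one per run) and regression-normalized.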

For assay [2], the system named is LXRa:RXRa (NR concentration 270 nM, RXRa partner concentration 90 nM). The gist of the method: as §1
Assay [3] has as its system LXRa homodimer (NR concentration 270 nM). The gist of the method:
as §1

For assay [4], the system named is LXRb:RXRa (NR concentration 270 nM, RXRa partner concentration 90 nM). The gist of the method: as §1
The test system of assay [5] is LXRb homodimer (NR concentration 270 nM). The method, boiled down: as §1
The test system of assay [6] is PPARa:RXRa (NR concentration 270 nM, RXRa partner concentration 90 nM). The method, boiled down:
as §1

Assay [7] concerns PPARg:RXRa (NR concentration 180 nM, RXRa partner concentration 90 nM). The method, boiled down: as §1
Assay [8] has as its system PPARg:RXRa 270nM:90nM, anti-RXR (NR concentration 270 nM, RXRa partner concentration 90 nM). The method, boiled down: as §1
For assay [9], the system named is PPARg:RXRa 30nM:10nM, anti-RXR (NR concentration 30 nM, RXRa partner concentration 10 nM). The method, boiled down:
as §1

The test system of assay [10] is PPARg:RXRa 90nM:30nM, anti-RXR (NR concentration 90 nM, RXRa partner concentration 30 nM). The gist of the method:
as §1

TGTCAAAGTTCAACGGTAACGTAAGTATCCACAC: the PBM binding z-score stood at 6.73 in [1]; 5.85 in [2]; 4.19 in assay [3]; 3.92 in assay [4]; 1.33 in [5]; 5.05 in assay [6]. The PBM binding z-score in [7] came out at 8.27; in assay [8], 7.38; in assay [9], 5.3; in assay [10], 6.83.
With CGTCCAAGGTCAGAGGGGTCAGTGAATGCCGAGT, the PBM binding z-score in assay [1] was found to be 6.36; in [2] it was 4.81; in assay [3], 1.33; in assay [4], 4.54; in assay [5], 0.592; in assay [6] it was 5.12. In addition, the PBM binding z-score in assay [7] turned out to be 4.33; in [8], 4.71; in assay [9], 1.43; in assay [10], 3.39.
ATCTCTAGGTAAGACTCAGGTCAGTGAAGAACGC: the PBM binding z-score in assay [1] is 0.852; in [2] it was 0.72; in assay [3], 0.909; in [4], 0.721; in assay [5], 0.721; in assay [6] it was 1.03. Moreover, the PBM binding z-score in [7] worked out at 0.296; in assay [8] it was 0.86; in assay [9] it was 0.135; in assay [10] it was 0.413.
Turning to ATCGAAAGGTCGAAGGCGAGTATACCCACCCGAA, the PBM binding z-score in assay [1] was 4.01; in [2], 3.3; in assay [3], 0.25; in assay [4], 2.4; in [5], 0.608; in assay [6], 3.71. Further, the PBM binding z-score in assay [7] is 2.33; in assay [8], 2.5; in assay [9] it was 0.887; in [10] it was 1.49.
For GCAGACATGTGAAACGCAGGTAACTCAGGGTGGC, the PBM binding z-score in assay [1] was -0.536; in assay [2], -0.654; in assay [3], -0.866; in [4], -0.864; in [5] it was -1.11; in [6], -0.505. Further, the PBM binding z-score was 0.622 in [7], -0.625 in assay [8], -0.725 in [9] and -0.59 in [10].
As to GCTAGCAGGCCATTTGGTTCACTCAATGACGGGC, the PBM binding z-score is -0.456 in [1]; -0.57 in assay [2]; -0.84 in assay [3]; -0.649 in [4]; -0.937 in assay [5]; -0.204 in assay [6]. The PBM binding z-score in [7] is 0.226; in assay [8] it was -0.536; in [9] it was -0.633; in assay [10], -0.582.
Consider ATCTCTAGGTAACAAGTTGAGTGAAAGAGAGGAC, for which the PBM binding z-score in assay [1] worked out at 0.601; in assay [2], 0.354; in assay [3], 0.274; in [4], 0.114; in assay [5] it was 0.76; in assay [6], 0.677. The PBM binding z-score in assay [7] came out at 1.25; in assay [8], 1.76; in assay [9], 0.856; in [10], 1.6.
With ATCTCTATGTAACCAAGTTCAGTGAATGCCGAAC, the PBM binding z-score in assay [1] amounted to 0.239; in [2], 0.344; in assay [3] it was 0.727; in assay [4] it was 0.489; in assay [5] it was 0.572; in [6], 0.351. Moreover, the PBM binding z-score in assay [7] is 0.288; in assay [8] it was 0.822; in [9] it was 0.337; in assay [10], 0.387.
On to GCTAGCAGGCCATTTGAGTCACTCAATGACGGGC, for which the PBM binding z-score in assay [1] was -0.524; in [2], -0.643; in assay [3], -0.699; in [4], -1.05; in assay [5], -0.622; in assay [6], -0.463. The PBM binding z-score in [7] is 0.311; in [8] it was -0.7; in [9], -0.625; in assay [10], -0.728.
GTCCCAAGGTGAATAGGTCGTTGATGAGTAGGCG: the PBM binding z-score in [1] is 0.85; in [2] it was 0.873; in [3], -0.08; in [4], 0.623; in assay [5] it was -0.403; in assay [6], 2.26. Moreover, the PBM binding z-score in [7] was 1.19; in [8], 1.4; in assay [9], 0.109; in [10], 0.815.
Turning to GCTTACGTGTCAAAGGTTATAGCATGAATAGAAT, the PBM binding z-score was 3.42 in [1]; 3.02 in assay [2]; -0.0204 in assay [3]; 2.94 in assay [4]; -0.0977 in [5]; 5.34 in assay [6]. Besides, the PBM binding z-score turned out to be 9.21 in [7], 8.05 in assay [8], 7.61 in [9] and 9.07 in [10].
Take CGTCCAAGGTCAAGGTCAGTGAAAGAGACTCGAA: the PBM binding z-score in assay [1] came to 7.52; in assay [2], 5.66; in assay [3], 1.09; in assay [4] it was 4.51; in assay [5], 0.985; in assay [6], 6.12. Besides, the PBM binding z-score came out at 6.53 in assay [7], 6.21 in assay [8], 2.56 in assay [9] and 4.65 in assay [10].
